Rows were chosen to be rich in hits. Some 3.5% of all compounds tested hit in one or more screens of this group.
Pf apPOL inh – Pf-apPOL DNA polymerase inhibition | Recombinant Pf-apPOL, molecular beacon fluorescence, 1.5 h | inhibition, % at 10 µM | 0.25% of 210,000 active | AID 1794808
mHTT-CaM PPI inh – disrupts binding of mutant huntingtin to calmodulin; P42858; AlphaScreen His-mHTT/GST-CaM binding, luminescence; inhibition, % at 15 µM; 3.6% of 190,000 active;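 note: 0% = both proteins with DMSO and 100% = one protein alone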
* hit, by the source's call; nt = no result given; ! = a repeat was not active. Cut-off read from the data, not from the text of the source: active = inhibition above about 50%; inactive = the rest.

SMILES	Pf apPOL inh	mHTT-CaM PPI inh
CCOC(=O)CC[C@@H]1CC[C@]2(CCCN(S(=O)(=O)c3ccccc3)C2)O1	-3.7	-3.7
O=C(NCCCN1CCN(c2cccc(Cl)c2)CC1)c1noc2c1CCCCC2	-2.0	42.9
O=S(=O)(NCCSCc1ccc(Cl)cc1)c1ccc2c(c1)OCCO2	-0.8	-5.0
COc1cc(/C=C2/SC(=Nc3cc(C)cc(C)c3)NC2=O)cc([N+](=O)[O-])c1O	-1.3	54.0*
Cc1ccccc1C1=N/C(=C\c2cccn2C)C(=O)O1	4.8	19.0
CC(=O)N1CCc2sc(C(=O)N3CCN(c4cccc(Cl)c4)CC3)cc2C1	6.5	78.2*
COc1ccc(-c2coc3c4c(ccc3c2=O)OCN(c2cc(Cl)c(OC)cc2OC)C4)cc1	-1.0	60.0*
Cc1cccc(N2CCN(C(=O)C3CCCN(c4cnn(C)c(=O)c4)C3)CC2)c1C (configuration not stated)	-4.4	34.0
O=C(NCc1ccccc1Cl)C1CCCN(c2nccc3sccc23)C1 (configuration not stated)	-8.1	0.8
C#CCOc1ccc(/C=C2/C(=O)N(c3ccc(Cl)c(C(=O)O)c3)N=C2C)cc1OCC	-2.7	9.0
O=c1cc[nH]c2cc(N3CCOCC3)c(F)cc12	80.3*	-5.1
O=C(NCc1cccnc1)[C@@H]1CC=C[C@@H]2CCN(Cc3ccc(Cl)c(Cl)c3)C(=O)[C@@H]21	-6.5	59.2*
CC1(C)CC(=O)C2=C(C1)c1c(ccc3ncccc13)NC2c1ccccc1 (configuration not stated)	-0.8	19.0
COc1ccc(CNC(=O)[C@@H]2CC=C[C@@H]3CCN(Cc4ccccc4)C(=O)[C@@H]32)cc1	-0.5	5.3
Clc1ccc(-c2cnc(-c3ccc(Cl)cc3)o2)cc1	-5.1	nt
O=C(c1ccccc1)N1CCC(CCNS(=O)(=O)c2ccc(Cl)s2)CC1	-1.7	45.0
NS(=O)(=O)c1ccc2c(c1)C1C=CCC1C(C(=O)O)N2 (configuration not stated)	-0.6	39.9
Fc1cccc(Cl)c1C=Nc1cccc(-c2ncon2)c1	-6.9	nt
Cc1noc(C)c1C1CCCN1C(=O)c1cc(-c2ccc3c(c2)OCO3)on1 (configuration not stated)	-0.5	-4.5
COC(=O)c1cccc(NC(=O)N2CCC3(CC2)Nc2cc(F)ccc2-n2cccc23)c1	-3.3	52.8*
COc1ccc(NC(=O)CSc2cccc3cccnc23)cc1	-6.7	53.1*!
COc1ccc(CN(CCC(c2ccc3c(c2)OCO3)c2ccccc2OC)C(C)=O)cc1OC (configuration not stated)	-6.1	68.0*
O=C1C2=C(Nc3[nH]c(=O)[nH]c(=O)c3C2c2ccc(Cl)cc2)c2ccccc21 (configuration not stated)	-3.6	67.0*!
CC(=O)Nc1cc(C(=O)N2CCN(C3CCCCC3)CC2)c2ccc(C)nc2c1	-49.1	23.9
COc1ccc(C(=O)C=Cc2ccc3c(c2)OCCO3)c(OCc2ccccc2)c1	-21.5	16.4
SMILES	Pf apPOL inh	mHTT-CaM PPI inh
CCc1ccc(S(=O)(=O)N=C2C=CC(=O)c3ccccc32)cc1	-2.5	93.0*
C1CC(c2nc(C3CC3)no2)CN1 (configuration not stated)	1.5	-4.2
COc1ccc2c(c1)N1CCN(c3ccc(F)cc3)CC1C(C(=O)NCC(C)C)C2 (configuration not stated)	-6.1	17.2
c1ccc(Nc2nc(-c3ccc4c(c3)OCO4)cs2)nc1	3.7	37.3
COc1ccc(C(=O)N2N=C(c3ccc(Br)cc3)CC2(O)C(F)(F)F)cc1 (configuration not stated)	1.5	24.0
O=C(NCCOc1ccc(F)cc1)C(=O)Nc1cccc(C(F)(F)F)c1	0.9	-8.4
CC(=O)N1CCc2c([nH]c3ccccc23)C1c1cccc(C)c1 (configuration not stated)	2.3	11.1
c1ccc2c(c1)Nc1ccccc1O2	nt	45.0
COc1ccc(-c2n[nH]c(C)c2Oc2ccccc2)c(O)c1	-2.7	32.0
COCCNC(=O)c1cnn2c(C)c(Cc3cccc(Cl)c3)c(C)nc12	-11.6	45.0
O=C(O)CCn1c2c(sc1=O)C1c3ccccc3OCC1CS2 (configuration not stated)	1.2	26.0
CCOc1ccc(N=Cc2cccc([N+](=O)[O-])c2O)cc1	-7.9	6.0
Cc1ccc(OCCCN(C)C)c(C(C)(C)C)c1	-4.8	4.6
COc1ccc(NCN2C(=O)S/C(=C\c3ccccc3OC)C2=O)cc1	7.4	52.0*
CCOc1ccccc1C(=O)Nc1cc(C)ccn1	-1.7	-15.9
COc1ccccc1CC(=O)Nc1ccc2c(c1)OCO2	-4.5	7.4
COc1cc(/C=C2\SC(=Nc3ccccc3)NC2=O)cc(OC)c1O	12.3	74.0*
Cc1ccc(C(=O)/C=C/C=C/C=C/N(C)C)o1	-3.8	73.8*
CN(C)c1ccc(/C=C2N=C(/C=C/c3ccc([N+](=O)[O-])cc3)OC\2=O)cc1	1.4	3.0
CCOc1ccc(C=C2SC(=S)N(CCCCCC(=O)O)C2=O)cc1OC	14.3	47.2
CC(C)C[C@@H](CO)N(Cc1ccccc1)S(=O)(=O)N(Cc1ccccc1)[C@H](CO)CC(C)C	-1.7	93.2*
CCC(C)NC(=O)c1cnn2c(C)c(Cc3ccccc3C)c(C)nc12 (configuration not stated)	-3.6	87.0*
COc1cc(/C=C2\SC(=Nc3ccccc3)NC2=O)cc(OC)c1OC	-16.0	18.0
N#Cc1c(N)nc(SCC(=O)c2ccc(Br)cc2)c(C#N)c1-c1ccc(O)cc1	-1.1	78.5*!
CCOc1ccc(NC(=O)C(=O)NCc2ccc(CC)cc2)cc1	-10.0	-0.1
SMILES	Pf apPOL inh	mHTT-CaM PPI inh
Cc1cc(-c2nnc(NC(=O)c3ccc4c(c3)OCCO4)o2)c(C)o1	-6.3	1.9
O=C(NCCc1ccccc1)N1CCCC1c1ccc(Cl)cc1 (configuration not stated)	-3.8	-0.2
CCCCOc1ccc(C(=O)Nc2cc([N+](=O)[O-])ccc2C)cc1	-0.8	-1.9
CCn1c(C2CCN(S(=O)(=O)c3ccc4c(c3)CCCC4)C2)nc2ccncc21 (configuration not stated)	10.8	92.6*
C1CN(C2CCC3SC2CCC3N2CCOCC2)CCO1 (configuration not stated)	nt	2.7
CCOC(=O)CNC(=O)C1CCCc2c1[nH]c1ccc(Cl)cc21 (configuration not stated)	0.8	100.0*
CCOc1cccc2c1OC(c1cc(OC)c(OC)c(OC)c1)N1N=C(c3ccco3)CC21 (configuration not stated)	-20.0	47.0
Cc1ccccc1C(=O)NCCC(O)C(C)(C)C (configuration not stated)	-5.4	-7.7
CCC(=O)NC(=Nc1nc(C)c2cc(C)c(C)cc2n1)NC(=O)CC	52.5*	2.2
CC(C)(CO)NCC(O)Cn1c2ccc(Cl)cc2c2cc(Cl)ccc21 (configuration not stated)	0.0	96.7*
COc1ccc(-n2nc(C(=O)NCC(=O)O)c3ccccc3c2=O)cc1	-3.0	-1.0
COc1ccc(CN([C@H](C)CO)S(=O)(=O)N(Cc2ccccc2)[C@H](CO)C(C)C)cc1	2.0	16.3
C=CCn1c(C(=O)NCc2ccncc2)cc2sc(Br)cc21	-7.5	51.1*
Cc1nn(Cc2ccc(Cl)c(Cl)c2)c(C)c1NC(=O)c1noc2c1CCCC2	-3.9	100.1*
CC(=O)NC1=NN(C(C)=O)C(C)(c2ccc(-c3ccccc3)cc2)S1 (configuration not stated)	-5.1	51.0*
CC(=O)N1/C(=C/c2ccc(N(C)C)cc2)C(=O)c2ccccc21	-1.2	84.0*
O=c1ccc(-c2ccccc2)nn1CCc1nc(-c2ccc(F)cc2)no1	-3.7	8.0
CCN(C)c1nc(-c2cccc(F)c2)c2c(N)n(-c3cc(F)ccc3F)nc2n1	-0.4	53.9*
Cc1ccc(C)c(Oc2cc(NC(=O)CCCn3nc(C)c([N+](=O)[O-])c3C)cc([N+](=O)[O-])c2)c1	-0.2	1.0
COc1ccccc1C1SCCN1C(=O)Nc1ccc(Cl)c(Cl)c1 (configuration not stated)	-6.2	97.0*
Cc1ccnc(NC(=O)C2CCCC2)c1	-1.5	-3.8
